Measurements taken from the supplement of paper PMC7156485.
Where “and” joins values, the source holds several entries; their conditions need not be identical. Equal values may be shown once. ± gives the standard deviation of the averaged measurements.

Columns and labels:
Conditions in all cases: concentration: 10 µM; 24 h
HCC1569 [1] = assay: cell number relative to DMSO (% of DMSO); higher = more cells (less growth inhibition / toxicity)
Method in brief: (§1)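 Six fields per well were imaged at ×10 after the cells were fixed in 3.7% formaldehyde and stained with a rabbit anti-H1.0 antibody, an AlexaFluor 647 secondary and DAPI. The HCC1569 and TDF cells had been plated at 800 per well in 384-well plates (RPMI, 10% FBS) and treated in triplicate with compounds at 10 µM for 24 h at 37 °C. The values are the median of replicates of H1.0 nuclear intensity or cell number, as percent of the plate control. Smoothing for positional effects was applied to HCC1569 data.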

TDF [2] = assay: as above
Method in brief: as §1

TDF [3] = assay: H1.0 immunofluorescence intensity relative to DMSO (% of DMSO); higher = stronger H1.0 induction, active = 120 or more
Method in brief: as §1

HCC1569 [4] = assay: H1.0 immunofluorescence intensity relative to DMSO (% of DMSO); higher = stronger H1.0 induction, active = 140 or more
Method in brief: as §1
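For H1.0 immunofluorescence intensity relative to DMSO in this document: TDF is a line of transformed human dermal fibroblasts of mesenchymal origin.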
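For cell number relative to DMSO in this document: TDF denotes transformed human dermal fibroblasts of mesenchymal origin.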

Row | Structure (SMILES) | cell number (HCC1569 [1]) | cell number (TDF [2]) | H1.0 immunofluorescence intensity (TDF [3]) | H1.0 immunofluorescence intensity (HCC1569 [4])
1 | C=C[C@]1(C)C[C@@H](OC(=O)CO)[C@]2(C)[C@H](C)CC[C@]3(CCC(=O)[C@H]32)[C@@H](C)[C@@H]1O | 96.4 | 115 | 106 (inactive) | 95.9 (inactive)
2 | CC1=c2[nH]c3c(c2CCN1)C=CC(=O)C=3.Cl.O.O | 98.2 | 89 | 97.7 (inactive) | 144 (active)
3 | O=C(c1ccc(F)cc1)C1CCN(CCn2c(=O)[nH]c3ccccc3c2=O)CC1 [Ketanserin] | 101 | 105 | 91.7 (inactive) | 117 (inactive)
4 | CC1CNCCN1S(=O)(=O)c1cccc2cnccc12.Cl.Cl (stereo not drawn) | 101 | 105 | 88.4 (inactive) | 83 (inactive)
5 | CC1CCN(C(=O)CC#N)CC1N(C)c1ncnc2[nH]ccc12 (stereo not drawn) [Tasocitinib] | 110 | 110 | 89.1 (inactive) | 73.7 (inactive)
6 | O=C1NC(=O)C(c2ccccc2)(c2ccccc2)N1 [5,5-Diphenylhydantoin] | 99.8 | 108 | 89.2 (inactive) | 100 (inactive)
7 | CCCCN1CCCC[C@H]1C(=O)Nc1c(C)cccc1C.Cl | 104 | 107 | 96.8 (inactive) | 108 (inactive)
8 | CCCCCCCNC1CCCC1CCCCCCC(=O)O (racemic) | 99.7 | 93.5 | 88.5 (inactive) | 89.4 (inactive)
9 | Cc1nc2sccn2c(=O)c1CCN1CCC(=C(c2ccc(F)cc2)c2ccc(F)cc2)CC1 [Ritanserin] | 101 | 111 | 88.8 (inactive) | 105 (inactive)
10 | Cc1cc2nc3c(=O)[nH]c(=O)nc-3n(C)c2cc1C=O | 99.8 | 97.8 | 91 (inactive) | 115 (inactive)
11 | COc1ccc2ccc(=O)oc2c1CC=C(C)C [Osthole] | 97.3 | 92.5 | 103 (inactive) | 99.9 (inactive)
12 | COc1cc(C=CC(=O)c2ccc(O)cc2O)ccc1O [Homobutein] | 95.5 | 101 | 92 (inactive) | 100 (inactive)
13 | COC(=O)C1=C(C#N)NC(C)=C(C(=O)OC(C)C)C1c1cccc([N+](=O)[O-])c1 (stereo not drawn) | 89.8 | 97.4 | 98.2 (inactive) | 123 (inactive)
14 | Br.Br.NC(N)=NCCSSCCN=C(N)N [Guanidinoethyl disulfide dihydrobromide] | 100 | 108 | 96.5 (inactive) | 98.8 (inactive)
15 | COc1ccc(CN2CCN(C(c3ccc(F)cc3)c3ccc(F)cc3)CC2)c(OC)c1OC [Lomerizine] | 102 | 98.8 | 92.3 (inactive) | 105 (inactive)
16 | CC(C)S(=O)(=O)N[C@H]1CCOC[C@@H]1c1ccc(-c2ccc(C#N)s2)cc1 | 100 | 98.3 | 96.5 (inactive) | 104 (inactive)
17 | N#Cc1cccc(-c2c[nH]c3ncnc(N4CCOCC4)c23)c1 [3-(4-morpholino-7H-pyrrolo[2,3-d]pyrimidin-5-yl)benzonitrile] | 107 | 110 | 86.3 (inactive) | 80.8 (inactive)
18 | CCC(C)C(O)C(C)C(=O)C(C)C=C(C)CC(C)C1OC(=O)C1CC (stereo not drawn) [Ebelactone B] | 102 | 104 | 99.9 (inactive) | 89.2 (inactive)
19 | CCn1cc(C(=O)O)c(=O)c2ccc(Cc3ccccc3)nc21 [Amfonelic acid] | 101 | 94.6 | 92.2 (inactive) | 95.4 (inactive)
20 | CNC(=O)c1cc2c(cn1)[nH]c1ccccc12 [N-Methyl-beta-carboline-3-carboxamide] | 107 | 111 | 87.9 (inactive) | 85.2 (inactive)
21 | Cc1cccc(C)c1OCC(C)N.Cl (stereo not drawn) [Mexiletene hydrochloride] | 104 | 104 | 87.8 (inactive) | 94.3 (inactive)
22 | O=C(CCc1ccc(O)cc1)c1c(O)cc(O)cc1O [Phloretin] | 97.73 ± 0.41 | 98.5 ± 17 | 96.1 (inactive) | 107 (inactive)
23 | COc1ccc2[nH]c(I)c(CCNC(C)=O)c2c1 [2-Iodomelatonin] | 100 | 111 | 92 (inactive) | 93.2 (inactive)
24 | CCCC(CCC)C(N)=O [2-propylpentanamide] | 112 | 106 | 97 (inactive) | 95.6 (inactive)
25 | S=C(NCc1ccc2c(c1)OCO2)N1CCN(c2ncnc3c2oc2ccccc23)CC1 | 65.5 | 72.6 | 103 (inactive) | 132 (inactive)
26 | Cl.O=S(=O)(c1cccc2c(I)cccc12)N1CCCNCC1 | 105 | 116 | 99.4 (inactive) | 89.8 (inactive)

Row | Structure (SMILES) | cell number (HCC1569 [1]) | cell number (TDF [2]) | H1.0 immunofluorescence intensity (TDF [3]) | H1.0 immunofluorescence intensity (HCC1569 [4])
27 | CCCCCC(O)C=CC1OC(=O)CC(O)C1CC=CCCCC(=O)O (stereo not drawn) [11-Dehydro-thromboxane B2] | 100 | 97 | 98.6 (inactive) | 102 (inactive)
28 | OCC1OC(n2cnc3c(NC4CCCC4)nc(Cl)nc32)C(O)C1O (stereo not drawn) [2-Chloro-N6-cyclopentyladenosine] | 109 | 104 | 89.3 (inactive) | 80.9 (inactive)
29 | Nc1nc(=O)c2ncn(CCC(CO)CO)c2[nH]1 [Penciclovir] | 103 | 103 | 90.4 (inactive) | 117 (inactive)
30 | Cl.O=c1cc(N2CCOCC2)oc2c(-c3ccccc3)cccc12 [LY-294,002 hydrochloride] | 82 | 90.9 | 82.5 (inactive) | 131 (inactive)
31 | CC1CNCCN1S(=O)(=O)c1cccc2cnccc12.Cl.Cl (stereo not drawn) [H-7 dihydrochloride] | 96.8 | 100 | 107 (inactive) | 95 (inactive)
32 | O=c1ccc2ccc(O)c(O)c2o1 [Daphnetin] | 106 | 87.6 | 100 (inactive) | 95.2 (inactive)
33 | O=C1Nc2ccccc2C1=Cc1c(Cl)[nH]c2ccccc12 [Cdk1 Inhibitor] | 56.6 | 9.63 | 149 (active) | 143 (active)
34 | CC(C=CC=C(C)C=CC1=C(C)C(=O)CCC1(C)C)=CC=CC=C(C)C=CC=C(C)C=CC1=C(C)C(=O)CCC1(C)C [Canthaxanthin] | 102 ± 4.6 | 104 ± 3.5 | 90 (inactive) | 106 (inactive)
35 | CN1c2ccccc2C(=O)N2CCc3c([nH]c4ccccc34)C21 (stereo not drawn) [Evodiamine] | 61.2 | 9.57 | 165 (active) | 123 (inactive)
36 | COc1cc2c(c(OC)c1OC)-c1ccc(OC)c(=O)cc1C(NC=O)CC2 (stereo not drawn) [N-Formyl-Deacetylcolchicine] | 98.9 | 92.9 | 91.7 (inactive) | 81.9 (inactive)
37 | CCCCCCCCCCCCCCCCCCOCC(COP(=O)([O-])OCC[N+](C)(C)C)OC(C)=O (stereo not drawn) | 98.8 | 115 | 92.5 (inactive) | 103 (inactive)
38 | O=C1NC(=O)C(c2ccccc2)(c2ccccc2)N1 [Phenytoin] | 104 | 98.5 | 95.8 (inactive) | 110 (inactive)
39 | CC(C)Cc1ccc(C(C)C(=O)O)cc1 (racemic) | 103 | 112 | 95.4 (inactive) | 97.7 (inactive)
40 | NC(=O)c1ccc2nc(-c3ccc(Oc4ccc(Cl)cc4)cc3)[nH]c2c1 [Chk2 Inhibitor II] | 97.4 | 100 | 91.4 (inactive) | 132 (inactive)
41 | O=C(C=Cc1ccc(O)c(O)c1)OCCc1ccccc1 [Caffeic acid phenethyl ester] | 69.1 | 81 | 94.7 (inactive) | 108 (inactive)
42 | O=C(O)CCCC(O)C=CC=CC=CC(O)CC=CCCCCCO (stereo not drawn) [20-Hydroxy-leukotriene B4] | 100 | 101 | 95.2 (inactive) | 108 (inactive)
43 | CCCCCCCCCCCCCC(=O)O [Tetradecanoic acid] | 99.4 | 104 | 97.8 (inactive) | 102 (inactive)
44 | COc1cccc2c1C(=O)c1c(O)c3c(c(O)c1C2=O)CC(O)(C(C)=O)CC3OC1CC(N)C(O)C(C)O1 (stereo not drawn) [Daunorubicin] | 53.3 ± 2.3 | 8.2 ± 1.4 | 134 (active) | 1730 (active)
45 | O=c1oc2c(O)c(O)cc3c(=O)oc4c(O)c(O)cc1c4c23 [Ellagic acid] | 102 | 106 | 102 (inactive) | 90.6 (inactive)
46 | CCC1=C(C)CN(C(=O)NCCc2ccc(S(=O)(=O)NC(=O)NC3CCC(C)CC3)cc2)C1=O (stereo not drawn) [Glimepiride] | 102 | 111 | 93.1 (inactive) | 106 (inactive)
47 | CCCc1c(OCCCCc2nn[nH]n2)ccc(C(C)=O)c1O | 104 | 101 and 110 | 97.5 (inactive) and 94.5 (inactive) | 105 (inactive)
48 | CC(C)c1ccc2c(c1)c(SC(C)(C)C)c(CC(C)(C)C(=O)[O-])n2Cc1ccc(Cl)cc1.[Na+] | 102 | 108 | 91.8 (inactive) | 91.2 (inactive)
49 | CC(=O)OCC[N+](C)(C)C [Acetylcholine] | 106 | 103 | 100 (inactive) | 100 (inactive)
50 | Cc1ccc(S(=O)(=O)NC(Cc2ccccc2)C(=O)CCl)cc1 [N-p-Tosyl-L-phenylalanine chloromethyl ketone] | 85.5 | 84.6 | 102 (inactive) | 113 (inactive)
51 | CC(=O)O.NC(N)=NN=Cc1c(Cl)cccc1Cl [Guanabenz acetate] | 104 | 98 | 106 (inactive) | 97.8 (inactive)
52 | O=C(C1CCCCC1)N1CC(=O)N2CCc3ccccc3C2C1 (stereo not drawn) [Praziquantel] | 101 ± 4.6 | 103 ± 5.6 | 94.8 (inactive) | 106 (inactive)
